# Assay results reported in publication PMC5700166.
# Tests used:
# Assay in all cases: protein-binding microarray (PBM); PBM: ~300 nM protein, 6 mM HEPES pH 7.8, 80 mM KCl, 0.5 mM EDTA, 0.5 mM EGTA, 6% glycerol, 35 ng/ul poly-dIdC, 1% milk, 1 h, room temperature; Ap Aiptasia and Nv Nematostella (sea anemones) / Co Capsaspora / Aq Amphimedon (sponge) / Dm Drosophila / Hu human; RHD is the Rel homology domain; high values mean tight binding
# Conditions in all cases: dsDNA, one strand shown
# GST-Ap-NF-kB RHD = molecular target: T1, GST-Ap-NF-kB RHD (Exaiptasia pallida (Aiptasia), UniProt A0A913YAJ5 2-422)
# T1 sequence: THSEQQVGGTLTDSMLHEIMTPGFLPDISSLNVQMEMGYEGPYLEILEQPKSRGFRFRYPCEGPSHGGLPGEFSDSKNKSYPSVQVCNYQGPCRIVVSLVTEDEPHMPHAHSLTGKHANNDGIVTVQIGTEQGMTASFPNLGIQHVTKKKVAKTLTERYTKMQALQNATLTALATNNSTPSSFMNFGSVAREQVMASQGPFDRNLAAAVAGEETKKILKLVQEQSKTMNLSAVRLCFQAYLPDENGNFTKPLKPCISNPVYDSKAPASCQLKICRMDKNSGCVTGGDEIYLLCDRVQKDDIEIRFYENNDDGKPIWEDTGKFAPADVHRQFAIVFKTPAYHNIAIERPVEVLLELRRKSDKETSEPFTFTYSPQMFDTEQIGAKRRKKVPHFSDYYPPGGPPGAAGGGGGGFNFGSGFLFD
# [1] = molecular target: T2, GST-Nv-NF-kB (Cys allele) (Nematostella vectensis, UniProt E5G601 2-411)
# T2 sequence: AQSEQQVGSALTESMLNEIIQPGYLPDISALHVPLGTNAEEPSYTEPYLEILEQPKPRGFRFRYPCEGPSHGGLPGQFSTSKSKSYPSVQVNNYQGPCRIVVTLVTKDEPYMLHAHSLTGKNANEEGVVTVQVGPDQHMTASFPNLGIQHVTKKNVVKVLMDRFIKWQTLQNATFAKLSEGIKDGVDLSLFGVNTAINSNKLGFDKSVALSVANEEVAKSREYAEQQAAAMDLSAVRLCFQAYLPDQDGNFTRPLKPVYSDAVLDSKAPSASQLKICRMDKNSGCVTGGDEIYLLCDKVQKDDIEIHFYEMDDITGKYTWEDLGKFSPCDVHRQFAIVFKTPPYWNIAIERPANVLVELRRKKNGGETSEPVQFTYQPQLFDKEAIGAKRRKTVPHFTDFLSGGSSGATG
# GST-Co-NF-kB = molecular target: T3, GST-Co-NF-kB (Capsaspora owczarzaki, UniProt F1ARL5 200-546)
# T3 sequence: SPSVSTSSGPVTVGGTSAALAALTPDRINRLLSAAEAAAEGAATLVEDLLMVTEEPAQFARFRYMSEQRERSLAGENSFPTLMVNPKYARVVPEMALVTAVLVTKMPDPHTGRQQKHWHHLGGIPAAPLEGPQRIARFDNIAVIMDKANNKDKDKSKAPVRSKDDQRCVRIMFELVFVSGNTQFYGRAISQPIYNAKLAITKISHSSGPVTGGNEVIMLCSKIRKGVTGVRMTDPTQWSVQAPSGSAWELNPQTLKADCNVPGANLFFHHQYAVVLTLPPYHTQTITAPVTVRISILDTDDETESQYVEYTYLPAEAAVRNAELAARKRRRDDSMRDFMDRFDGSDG
# GST-Dm-Relish = molecular target: T4, GST-Dm-Relish (Drosophila melanogaster, UniProt Q94527 99-473)
# T4 sequence: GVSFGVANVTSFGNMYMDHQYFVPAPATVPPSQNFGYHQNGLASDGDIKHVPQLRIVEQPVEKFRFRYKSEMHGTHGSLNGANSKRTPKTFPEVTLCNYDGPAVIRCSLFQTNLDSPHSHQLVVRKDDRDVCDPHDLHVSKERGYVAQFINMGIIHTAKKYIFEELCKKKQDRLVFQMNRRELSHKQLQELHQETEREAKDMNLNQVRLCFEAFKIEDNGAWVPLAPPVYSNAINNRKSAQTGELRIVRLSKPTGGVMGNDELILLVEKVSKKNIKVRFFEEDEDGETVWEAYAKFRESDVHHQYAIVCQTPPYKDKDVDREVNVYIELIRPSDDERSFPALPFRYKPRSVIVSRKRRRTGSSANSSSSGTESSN
# GST-Aq-NF-kB = molecular target: T5, GST-Aq-NF-kB (Amphimedon queenslandica, UniProt A9Y5G7 2-389)
# T5 sequence: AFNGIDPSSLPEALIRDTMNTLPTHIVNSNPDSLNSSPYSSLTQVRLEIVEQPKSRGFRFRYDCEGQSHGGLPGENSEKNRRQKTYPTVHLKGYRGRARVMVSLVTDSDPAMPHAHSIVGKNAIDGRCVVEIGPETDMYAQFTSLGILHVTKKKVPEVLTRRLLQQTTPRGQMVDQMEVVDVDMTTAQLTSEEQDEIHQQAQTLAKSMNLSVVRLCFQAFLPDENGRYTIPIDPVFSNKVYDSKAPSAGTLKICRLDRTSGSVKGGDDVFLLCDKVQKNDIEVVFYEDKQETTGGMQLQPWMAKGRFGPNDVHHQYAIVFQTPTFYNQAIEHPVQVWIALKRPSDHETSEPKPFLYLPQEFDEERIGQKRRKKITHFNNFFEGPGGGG
# GST-Hu-p50 = GST-Hu-p50 (Homo sapiens, UniProt P19838 7-356)
# Chain of GST-Hu-p50 (P19838 7-356): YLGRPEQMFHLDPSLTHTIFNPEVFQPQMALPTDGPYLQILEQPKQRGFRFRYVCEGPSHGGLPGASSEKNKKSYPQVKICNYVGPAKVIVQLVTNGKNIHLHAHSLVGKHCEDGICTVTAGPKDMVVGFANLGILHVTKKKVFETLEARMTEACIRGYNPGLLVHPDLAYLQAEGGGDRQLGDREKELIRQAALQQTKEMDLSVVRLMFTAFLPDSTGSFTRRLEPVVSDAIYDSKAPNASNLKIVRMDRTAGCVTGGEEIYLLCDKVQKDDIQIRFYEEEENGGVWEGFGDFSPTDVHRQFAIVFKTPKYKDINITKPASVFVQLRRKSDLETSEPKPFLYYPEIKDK
Sequence,binding signal (GST-Ap-NF-kB RHD) [z-score],binding signal [1] [z-score],binding signal (GST-Co-NF-kB) [z-score],binding signal (GST-Dm-Relish) [z-score],binding signal (GST-Aq-NF-kB) [z-score],binding signal (GST-Hu-p50) [z-score]
CCGATTAACATCAGGGGGAGTCATGATGTTAATCGGGTCTTGATTCGCTTGACGCTGCTG,5.67,4.38,4.79,3.88,4.55,4.72
CCGATTAACATCAGGGGACCCCCTGATGTTAATCGGGTCTTGATTCGCTTGACGCTGCTG,9.65,6.03,4.17,10.7,8.56,5.4
CCGATTAACATCACAACGACCCCTGATGTTAATCGGGTCTTGATTCGCTTGACGCTGCTG,2.27,1.3,1.28,1.08,2.48,1.12
CCGATTAACATCAAAAGCCCCCCTGATGTTAATCGGGTCTTGATTCGCTTGACGCTGCTG,5.96,6,4.6,8.42,6.73,5.72
CCGATTAACATCAAATACCCCCCTGATGTTAATCGGGTCTTGATTCGCTTGACGCTGCTG,7.87,5.54,6.37,6.76,6.24,5.42
CCGATTAACATCATACTTCCCCATGATGTTAATCGGGTCTTGATTCGCTTGACGCTGCTG,3.97,4.88,4.69,3.18,3.58,4.41
CCGATTAACATCAGGCATACCCCTGATGTTAATCGGGTCTTGATTCGCTTGACGCTGCTG,1.96,1.5,1.89,1.3,3.12,1.59
CCGATTAACATCAGAATACCCCCTGATGTTAATCGGGTCTTGATTCGCTTGACGCTGCTG,7.89,5.69,4.84,5.26,5.57,5.27
CCGATTAACATCAGAACCCCCCCTGATGTTAATCGGGTCTTGATTCGCTTGACGCTGCTG,7.14,4.85,4.1,7.49,5.36,5.28
CCGATTAACATCAGGGGGAGTACTGATGTTAATCGGGTCTTGATTCGCTTGACGCTGCTG,6.52,4.73,5.82,9.03,6.58,5.94
CCGATTAACATCAGGGAAATTAATGATGTTAATCGGGTCTTGATTCGCTTGACGCTGCTG,3.37,5.52,4.18,2.54,4.81,4.27
CCGATTAACATCAGGGGTTTTACTGATGTTAATCGGGTCTTGATTCGCTTGACGCTGCTG,5.39,5.15,1.49,7.6,5.84,5.77
CCGATTAACATCAGGGGATATACTGATGTTAATCGGGTCTTGATTCGCTTGACGCTGCTG,5.2,4.91,3.57,7.81,4.48,4.04
CCGATTAACATCAGAACATCCCCTGATGTTAATCGGGTCTTGATTCGCTTGACGCTGCTG,6.05,6.64,3.09,6.69,5.97,5.45
CCGATTAACATCACAGAAACCCCTGATGTTAATCGGGTCTTGATTCGCTTGACGCTGCTG,5.66,4.62,1.21,6.6,4.61,5.39
CCGATTAACATCACATATCCCCCTGATGTTAATCGGGTCTTGATTCGCTTGACGCTGCTG,6.5,5.23,5.73,3.26,4.79,5.03
CCGATTAACATCAAAATTCCCTGTGATGTTAATCGGGTCTTGATTCGCTTGACGCTGCTG,4.81,6.86,4.2,5.96,6.37,5.07
CCGATTAACATCACGGGGTTTTCTGATGTTAATCGGGTCTTGATTCGCTTGACGCTGCTG,6.68,6.13,2.98,8.05,5.9,5.61
CCGATTAACATCAATATCCCCCCTGATGTTAATCGGGTCTTGATTCGCTTGACGCTGCTG,7.34,5.13,8.06,5.53,5.74,5.69
CCGATTAACATCAGGGGGGATACTGATGTTAATCGGGTCTTGATTCGCTTGACGCTGCTG,6.78,4.85,6.57,5.55,4.94,5.66
CCGATTAACATCAAACATCCCCCTGATGTTAATCGGGTCTTGATTCGCTTGACGCTGCTG,6.59,6.38,5.97,6.53,6.6,5.44
CCGATTAACATCAGGGGGAACACTGATGTTAATCGGGTCTTGATTCGCTTGACGCTGCTG,6.57,5.66,8.64,6.58,5.54,5.28
CCGATTAACATCAATCCACCCCCTGATGTTAATCGGGTCTTGATTCGCTTGACGCTGCTG,3.95,3.33,4.65,2.99,3.63,4.45
CCGATTAACATCAAAGAGCCCCCTGATGTTAATCGGGTCTTGATTCGCTTGACGCTGCTG,4.73,4.16,1.68,3.94,5.01,4.43
CCGATTAACATCAGGGGCTTACCTGATGTTAATCGGGTCTTGATTCGCTTGACGCTGCTG,4.59,6.21,1.88,5.58,7.25,4.8
CCGATTAACATCAGGGACGCCCCTGATGTTAATCGGGTCTTGATTCGCTTGACGCTGCTG,6.59,5.71,1.13,7.12,7.88,4.5
